An excerpt weighted towards active compounds, which were near 4.2% of everything screened.
ALOX12 inh: inhibitors of human 12S-lipoxygenase ALOX12; P18054; purified 12hLO, xylenol orange hydroperoxide absorbance; Potency, µM (top dose mostly 108 µM), most hits filed as inhibitors; hit rate 1.1% among 580,000; AID 1671190
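Purified human 12hLO at 150 nM in 25 mM Hepes, 0.01% Triton X-100, pH 7.0, preincubated 15 min at room temperature with compound. Reaction started with 40 uM arachidonic acid, 30 min at room temperature. Hydroperoxide measured by Fe-xylenol orange, 573/405 nm absorbance ratio.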
PLK1 PBD block: blocks phosphopeptide binding to human PLK1 polo-box domain; hit rate 2.8% among 360,000; P53350; Plk1 PBD binding of FITC phosphopeptide, fluorescence polarization; AID 720504; Potency, µM, hits mostly inhibitors; further: series mostly up to about 57 µM; nearly all actives have a fitted effect of over 65% in size
Target sequence (P53350 whole entry, looked up, the tested form may be a part): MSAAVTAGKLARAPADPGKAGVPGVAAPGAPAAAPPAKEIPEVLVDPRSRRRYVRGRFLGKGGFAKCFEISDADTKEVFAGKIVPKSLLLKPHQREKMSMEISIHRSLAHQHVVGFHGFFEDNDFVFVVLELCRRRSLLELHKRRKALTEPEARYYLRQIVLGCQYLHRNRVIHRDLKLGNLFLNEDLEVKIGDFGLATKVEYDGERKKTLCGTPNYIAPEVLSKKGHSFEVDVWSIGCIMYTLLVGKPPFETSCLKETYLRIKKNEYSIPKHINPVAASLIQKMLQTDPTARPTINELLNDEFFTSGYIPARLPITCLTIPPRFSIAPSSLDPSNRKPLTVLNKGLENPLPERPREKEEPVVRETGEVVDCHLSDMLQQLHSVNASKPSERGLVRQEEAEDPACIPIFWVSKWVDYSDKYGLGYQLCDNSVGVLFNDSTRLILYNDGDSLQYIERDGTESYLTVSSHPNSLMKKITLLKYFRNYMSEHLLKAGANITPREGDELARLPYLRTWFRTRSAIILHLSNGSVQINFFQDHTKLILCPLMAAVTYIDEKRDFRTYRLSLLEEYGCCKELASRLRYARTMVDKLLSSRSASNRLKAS
VDR inhibitor: blocks the human vitamin D receptor; P11473; VDR-SRC2-3 peptide fluorescence polarization, 2 h; Potency, µM, usual class: inhibitors; hit rate 0.93% among 400,000; AID 504847
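Reagent solutions, kept cold and dark, are dispensed first; compounds are then pinned in at 23 nl, plates briefly spun, and incubated 2 h at ambient temperature. Inhibition of VDR–SRC2-3 peptide binding is read by fluorescence polarization.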
Sfp PPTase inh: blocks B. subtilis Sfp PPTase activity. Potency, µM, hits mostly inhibitors. hit rate 3.5% among 310,000. Q9F4F7. Biochemical Sfp PPTase activity, qHTS;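 further: the enzyme is Sfp with the accession as filed and its product quenches rhodamine fluorescence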
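After 15 min at room temperature with compound, 15 nM Sfp received 5 uM rhodamine-CoA plus 12.5 uM BHQ-2-ybbR (50 mM Hepes pH 7.6, 10 mM MgCl2). Rate came from the fluorescence difference over 30 min, ex 525/em 598 nm.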
A number is an active result; i = inactive; ? = inconclusive; nt = no result given; ! = a repeat was not active. The call rests on the fitted dose curve; in most records, active means well fitted curve in the direction sought with a large enough effect; inconclusive means small, poorly fitted or top-dose-only effect, or another doubt; inactive means no such curve, though single readings can be large; an effect the other way counts as inactive or inconclusive.

SMILES	ALOX12 inh	PLK1 PBD block	VDR inhibitor	Sfp PPTase inh
Cc1ccc(C)c(N(C(=O)CNC(=O)c2ccco2)C(C(=O)NC2CCCCC2)c2cccnc2)c1 (centres undefined)	i	i	i	i
COc1ccc(CN2CC(=O)N(c3cc(Cl)ccc3C)C2=S)cc1OC	i	i	i	i
NC(=O)CCC(NS(=O)(=O)c1ccc(Cl)cc1)C(=O)NCc1ccc(Cl)cc1 (centres undefined)	i	i	i	i
CC(C)(C)c1ccc(O)c(N=Cc2cc(Br)ccc2O)c1	i	i	i	50µM
O=C(Nc1ccc(N2CCN(CCOc3ccc(Cl)cc3)CC2)c(C(=O)O)c1)c1ccc(F)cc1	45µM	nt	i	nt
CC(C)=NNc1nc(-c2ccc([N+](=O)[O-])cc2)cs1	i	i	i	i
Cc1ccc2c(c1)N(C(=O)CSc1nncn1C)C(C)(C)c1ssc(=S)c1-2	35.5µM	i	i	i
CC(C)C[C@@H](NC(=O)C1=C[C@@H](NS(=O)(=O)c2cccc(C(F)(F)F)c2)[C@@H](O)[C@H](O)C1)C(N)=O	40µM	nt	nt	nt
Cc1cc(C)cc(NC(=S)NCCc2ccc(S(N)(=O)=O)cc2)c1	?	i	i	i
COCCCN1C(=O)C(CC(=O)NCc2ccco2)CC(C(=O)N2CCOCC2)=C1C (centres undefined)	i	i	nt	nt
COCC(=O)Nc1sc2c(c1C(=O)OC)CCCC2	?	i	i	i
O=C1CO[C@H]2CCN(Cc3cccs3)CC[C@@H]2N1Cc1ccccc1	i	nt	nt	nt
Cc1cccc(N2C(=O)/C(=C\c3ccc(C(=O)O)cc3)c3ccccc3C2=O)c1	i	6.7µM	?	i
Cc1ccc(C)c(OCC(O)CN2C(C)CCCC2C)c1 (centres undefined)	i	11.9µM	i	i
Cc1nc2ccc(NC(=O)c3cc([N+](=O)[O-])cc([N+](=O)[O-])c3Cl)cc2s1	?	2.7µM	?	?
COc1ccccc1CN1CC[C@@]2(CCCN(C(=O)c3cccn3C)C2)C1	i	nt	i	i
O=C(O)CCCC/C=C(\c1ccccc1)c1cccnc1	nt	nt	i	i
CCc1cccc(CC)c1NC(=O)COC(=O)c1ccc2ccccc2n1	6.3µM	nt	nt	nt
O=c1[nH]c(-c2ccc(F)cc2)nc2c1sc(=S)n2-c1ccccc1	i	?	i	i
COc1cccc2c1OCC(C(=O)N1CC(Oc3ccccc3C)C1)C2 (centres undefined)	i	nt	nt	nt
COc1ccc(CN[C@H]2CC(C)(C)[C@@H]3C[C@@](C)(O)CC[C@]23CCC(=O)NCc2ccco2)cc1	i	nt	nt	nt
COc1ccc(N2CCC(CNC(=S)Nc3ccc(C)cc3C)C2)cc1 (centres undefined)	?	?	i	50µM
CN1CCN(Cc2nc3ccccc3c(=O)n2Cc2nc(-c3cccc([N+](=O)[O-])c3)cs2)CC1	i	26.7µM	i	i
CCCCCOc1ccc(C2C(C(=O)c3ccc(C)o3)=C(O)C(=O)N2c2cc(C)on2)cc1 (centres undefined)	?	?	71µM	i
CSCCOC(=O)C1=C(C)Nc2ccc(C)cc2S1	?	18.9µM	?	50.1µM
SMILES	ALOX12 inh	PLK1 PBD block	VDR inhibitor	Sfp PPTase inh
CCCCCC(=O)Nc1ccc([C@H]2OCC(=O)N(Cc3nccn3C)[C@@H]2CO)cc1	i	nt	nt	nt
CCOc1ccc(-n2c(C)cc(/C=C3/C(=N)N4C(=NC3=O)SN=C4S(C)(=O)=O)c2C)cc1	35µM	19µM	?	i
Cc1ccsc1/C=N/NC(=O)c1ccccn1	i	i	i	56.2µM
Cc1cc(Oc2cc(NN3CCCCC3)c([N+](=O)[O-])cc2[N+](=O)[O-])c(C(=O)c2ccccc2)cc1Cl	i	i	i	i
CN(N=Cc1cccc2cccnc12)c1ccc([N+](=O)[O-])cc1[N+](=O)[O-]	i	i	i	nt
Cc1ccc(Cl)c(NC(=O)COC(=O)CNS(=O)(=O)/C=C/c2ccccc2)c1Cl	i	i	i	50.1µM
S=C(Nc1ccc2nc(-c3ccccn3)c(-c3ccccn3)nc2c1)N1CCCCC1	nt	?	i	i
S=C(NCCc1ccccc1)NC1CCC(NC(=S)NCCc2ccccc2)CC1 (centres undefined)	i	i	i	i
CC(=O)Nc1ccc2nc(SCc3ccc(Cl)cc3)sc2c1	20µM	nt	nt	nt
O=C(Nc1ccccc1)c1n[nH]c(Cn2cncn2)n1	?	i	i	i
CCOc1cc(-c2nc3ccccc3s2)ccc1O	i	i	i	i
O=C(Nc1cccnc1)Nc1ccccc1Cl	?	i	i	i
CCOc1ccc2c(c1)c1nnc(SCC3CCCO3)nc1n2C (centres undefined)	?	26.7µM	i	i
O=C(CN1C(=O)NC2(CCOCC2)C1=O)NCCc1cccs1	i	nt	nt	nt
COCCCNC(=S)N/N=C/c1ccc(N(C)C)cc1	?	i	i	i
CCOC(=O)c1ccc(-n2c(=S)sc3c(=O)[nH]c(C)nc32)cc1	nt	5.3µM	50µM	13µM
COc1ccc(F)cc1-c1cc(C(=O)NCc2ccc(C(F)(F)F)cc2)[nH]n1	i	i	nt	nt
NC(=S)N/N=C/c1ccc(-c2cc(Cl)cc(Cl)c2)o1	40µM	i	?	50µM
COc1ccc(CCNC(=O)C2CC(c3cccc([N+](=O)[O-])c3)=NO2)cc1 (centres undefined)	i	i	i	i
COc1cccc(NC(=O)CN(C)CC(=O)NCC(=O)Nc2ccc(F)cc2)c1	i	i	i	nt
CC[C@@]1(c2ccccc2)C(=O)N(C(=O)OC)N1C(=O)OC	i	?	?	i
O=C(/C=C/c1ccco1)NC(=S)Nc1ccccc1	?	i	?	i
C/C(CCC(C)C)=N\Nc1cc(C)c2ccccc2n1	i	i	?	28.2µM
O=C(Nc1nnc(S(=O)(=O)N2CCOCC2)s1)c1cccc(F)c1	i	i	i	i
c1ccc(-c2csc(Nc3ccc4c(c3)OCO4)n2)cc1	3.55µM!	i	nt	nt
SMILES	ALOX12 inh	PLK1 PBD block	VDR inhibitor	Sfp PPTase inh
CCOC1=C2CN(S(=O)(=O)c3ccc(C)cc3)[C@H](c3cccs3)C[C@H]2n2c(=O)n(-c3ccccc3)c(=O)n2C1	i	i	nt	nt
O=C(CSc1n[nH]c(=O)[nH]c1=O)c1cccc([N+](=O)[O-])c1	i	i	i	i
O=C(CC1CC1)Nc1ccc2c(c1)[C@H]1C[C@H](CC(=O)N3CCc4ccccc4C3)O[C@@H](CO)[C@H]1O2	?	i	nt	nt
CSc1nnc(-c2ccccc2SC)o1	i	30µM	i	?
CCCCN(CCCC)S(=O)(=O)c1ccc2oc(C(=O)NCc3ccccc3)c(C)c2c1	i	nt	i	nt
CCNC(=O)C1CCCN(C(=O)c2cccs2)CC1 (centres undefined)	i	i	nt	nt
Cc1cc(C2=NNC(=NC3CCCCC3)SC2)c(C)n1-c1c(C)n(C)n(-c2ccccc2)c1=O	i	i	i	?
O=C(O)c1ccc(-c2ccccc2C(F)(F)F)o1	i	i	i	i
CN=c1scc(-c2ccc(F)cc2)n1/N=C/c1ccc(O)c(O)c1	44.7µM	i	i	56.2µM
Cc1cc(C)c2c(N)c(-c3ccc(C#N)cc3)sc2n1	3.98µM	nt	nt	nt
COC(=O)c1ccc(NC(=S)N2CCN(C(=O)c3ccco3)CC2)cc1	i	19µM	i	45µM
